Results on 5 compounds are retold here after PubChem BioAssay.

Active and inactive are the calls of the source. Unless noted, no rule for the calls is given here.

The nature of assay [1]: anti-His antibody binders, primary screen, artefact control for SMM control protein annotation, biochemical, small-molecule microarray, 635 nm fluorescence (AID 1128).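 Also: score merges feature fluorescence with signal-to-noise for each printed compound spot.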 The conditions noted are these: anti-His Alexa647 antibody binding, higher = more signal.
Assay [2] relates to Human papillomavirus type 1a E7 protein (residues 1-88). Kind of assay: HPV1a E7 small-molecule binders, primary screen, biochemical, small-molecule microarray, residues 1-88, 635 nm (AID 1129). The following applies: small-molecule microarray binding, fluorescence 635 nm; higher = more signal.
Assay [3] has as its target Focal adhesion kinase 1 (Homo sapiens) (UniProt Q05397). Kind of assay: small-molecule microarray binders of FAK, primary screen, biochemical, 635/667 nm fluorescence, BSA, DTT (AID 1130).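 Also: composite of spot emission at 667 nm and signal to noise over triplicate slides.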 The conditions noted are these: PTK2 binding, 635 nm fluorescence, higher = more signal.
The test system of assay [4] is Fibrinogen (Alexa647-labelled). Kind of assay: fibrinogen binders on compound microarrays, profiling panel, artefact control for SMM control-protein annotation, biochemical, small-molecule microarray, 635/667 nm fluorescence (AID 1131).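 Also: z-score merges 667 nm fluorescence with per-spot signal-to-noise over triplicate slides.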 The conditions noted are these: fibrinogen-A647 binding fluorescence, higher = more signal.
Assay [5] concerns the target Follistatin (Homo sapiens) (UniProt P19883). Kind of assay: follistatin binders on small-molecule microarrays, primary screen, biochemical, small-molecule microarray, 635/667 nm fluorescence (AID 1132). The conditions noted are these: FST binding, 635 nm fluorescence, higher = more signal.
Assay [6] concerns the target Fibroblast growth factor 2 (Homo sapiens) (UniProt P09038). Kind of assay: FGF2 binders on small-molecule microarrays, primary screen, biochemical, small-molecule microarray, 635/667 nm fluorescence (AID 1133). The conditions noted are these: small-molecule microarray binding, FGF2, fluorescence 635/667; higher = more signal.
Assay [7] can be described thus: mitochondrial membrane potential change in A549 cells, profiling panel, cell-based, JC-1 fluorescence, basal, 24 h, 100 nL (AID 1138).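 Also: A549 lung adenocarcinoma cells under basal conditions with no added stimulus; test concentration not given here.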 The conditions noted are these: higher = more signal.
In assay [8] the test system is Lefty1. Kind of assay: Lefty1 binders on small-molecule microarrays, primary screen, biochemical, small-molecule microarray, 635/667 nm fluorescence (AID 1139). The following applies: small-molecule microarray binding, fluorescence 635/667; higher = more signal.
Assay [9] deals with wheat germ agglutinin (Triticum aestivum), Alexa647-labelled. Kind of assay: wheat germ agglutinin binders on compound microarrays, profiling panel, artefact control for SMM control-protein annotation, biochemical, small-molecule microarray, 635/667 nm fluorescence (AID 1140).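 Also: score merges 667 nm feature emission with signal to noise over triplicate slides.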 The conditions noted are these: WGA-A647 binding, 635 nm fluorescence, higher = more signal.
Assay [10] addresses Luciferin 4-monooxygenase (Photinus pyralis) (UniProt P08659). Kind of assay: firefly luciferase enzyme inhibitors, primary screen, biochemical, luminescence, purified enzyme, 2006 set (AID 1141).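 Also: cell-free assay with purified firefly luciferase at 100 ng per well in PBS; test concentration not given here.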 The conditions noted are these: SteadyGlo luminescence, 30 min, higher = more signal, called active from +8 up or from −8 down.
For assay [11], the system named is Wnt5a (protein binding on small-molecule microarray). Kind of assay: Wnt5a binders on small-molecule microarray, primary screen, biophysical, 635/667 nm fluorescence (AID 1142).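 Also: fluorescence read at 667 nm with signal to noise per printed feature.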 The conditions noted are these: 635 nm fluorescence, higher = more signal.
A short description of assay [12]: cell viability in Huh7 cells, primary screen, cytotoxicity control for HCV replication inhibitor project, CellTiter-Glo luminescence, basal, 48 h (AID 1143).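 Also: Huh7 hepatoma cells carrying a hepatitis C replication reporter with no stimulus; test concentration not given here.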 The following applies: Huh7 HCV replicon, higher = more signal, called active from +8 up or from −8 down. In general terms: In ATP-based viability assays light output follows the ATP content of the culture.
A short description of assay [13]: P. aeruginosa biofilm formation inhibitors, primary screen, PAO1 strain, BacTiter-Glo luminescence, LB-PBS (AID 1144). The following applies: 12 h, higher = more signal.
Assay [14] can be described thus: CREB reporter modulators without forskolin, primary screen, cell-based, PC12, CRE-LacZ reporter, unstimulated (AID 1145). The conditions noted are these: no forskolin, luminescence, 4.5 h, higher = more signal, called active from +8 up or from −8 down.
Assay [15] is described as follows: CREB reporter modulators under forskolin, primary screen, cell-based, PC12, CRE-LacZ reporter, forskolin-stimulated (AID 1146).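 Also: PC12 cells with 6xCRE LacZ reporter stimulated by forskolin 10 µM; beta-galactosidase reporter signal reflecting CREB driven transcription.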 The following applies: luminescence, 4.5 h, higher = more signal, called active from +8 up or from −8 down.
The target of assay [16] is Streptavidin (Streptomyces avidinii) (UniProt P22629). The assay is described as follows: streptavidin binders on small-molecule microarray, primary screen, artefact control for SMM compound annotation, biophysical, 635/667 nm fluorescence (AID 1147).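 Also: signal reflects streptavidin binding to arrayed compounds as a control protein.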 The conditions noted are these: streptavidin binding, higher = more signal.
The nature of assay [17]: small-molecule binders of probe aInhba, primary screen, biochemical, small-molecule microarray, 635/667 nm fluorescence (AID 1148).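 Also: score merges 667nm spot fluorescence with signal-to-noise for antibody binding to printed compounds.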 The following applies: higher = more signal.
Assay [18] addresses Torsin-1A (Homo sapiens) (UniProt O14656). The assay is described as follows: torsin A binders from cell lysate, primary screen, small-molecule microarray, wild-type, 635/667 nm (AID 1149). The following applies: COS7 hTOR1A-WT lysate, 635 nm fluorescence, higher = more signal.
For assay [19] the target is unchanged. The assay is described as follows: small-molecule binders of mutant TOR1A in lysate, primary screen, cell lysate, small-molecule microarray, COS7 lysate, 635/667 nm fluorescence (AID 1150).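 Also: score pools 667 nm emission and signal to noise measuring lysate protein binding.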 The conditions noted are these: COS7 hTOR1A mutant lysate, 635 nm fluorescence, higher = more signal.
Assay [20] deals with Sonic hedgehog protein (Shh). The assay is described as follows: small-molecule binders of Shh protein, primary screen, biochemical, small-molecule microarray, 635/667 nm fluorescence (AID 1151).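 Also: Shh protein binding to compounds spotted on small-molecule microarray slides; score combines spot fluorescence intensity with signal-to-noise across triplicate slides.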 The conditions noted are these: small-molecule microarray binding, 635 nm fluorescence; higher = more signal.

Chain of Luciferin 4-monooxygenase (Photinus pyralis) (P08659 whole entry, looked up): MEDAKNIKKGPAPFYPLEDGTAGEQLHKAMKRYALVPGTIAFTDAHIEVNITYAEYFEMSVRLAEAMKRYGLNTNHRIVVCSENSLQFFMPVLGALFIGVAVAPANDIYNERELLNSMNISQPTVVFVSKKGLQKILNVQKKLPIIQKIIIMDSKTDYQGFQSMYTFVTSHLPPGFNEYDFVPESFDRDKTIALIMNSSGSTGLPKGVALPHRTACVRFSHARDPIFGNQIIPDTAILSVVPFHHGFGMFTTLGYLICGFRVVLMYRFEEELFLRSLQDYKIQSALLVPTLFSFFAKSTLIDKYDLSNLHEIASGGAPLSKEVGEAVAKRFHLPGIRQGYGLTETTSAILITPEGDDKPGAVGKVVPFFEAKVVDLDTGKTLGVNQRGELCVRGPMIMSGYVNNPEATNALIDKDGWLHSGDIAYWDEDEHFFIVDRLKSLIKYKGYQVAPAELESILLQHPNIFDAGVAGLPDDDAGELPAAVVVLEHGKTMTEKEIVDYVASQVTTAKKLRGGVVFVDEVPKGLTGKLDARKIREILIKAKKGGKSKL
Chain of Torsin-1A (Homo sapiens) (O14656 whole entry, looked up): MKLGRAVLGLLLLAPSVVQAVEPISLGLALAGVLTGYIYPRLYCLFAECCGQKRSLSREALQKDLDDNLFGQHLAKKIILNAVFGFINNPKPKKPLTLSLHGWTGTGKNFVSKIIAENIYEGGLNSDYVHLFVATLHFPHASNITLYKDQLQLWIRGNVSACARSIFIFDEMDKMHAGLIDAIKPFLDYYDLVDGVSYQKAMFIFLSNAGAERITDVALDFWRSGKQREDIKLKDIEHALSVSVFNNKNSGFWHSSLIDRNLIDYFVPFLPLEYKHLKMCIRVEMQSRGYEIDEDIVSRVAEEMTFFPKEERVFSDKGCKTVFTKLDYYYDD
Chain of Focal adhesion kinase 1 (Homo sapiens) (Q05397 whole entry, looked up): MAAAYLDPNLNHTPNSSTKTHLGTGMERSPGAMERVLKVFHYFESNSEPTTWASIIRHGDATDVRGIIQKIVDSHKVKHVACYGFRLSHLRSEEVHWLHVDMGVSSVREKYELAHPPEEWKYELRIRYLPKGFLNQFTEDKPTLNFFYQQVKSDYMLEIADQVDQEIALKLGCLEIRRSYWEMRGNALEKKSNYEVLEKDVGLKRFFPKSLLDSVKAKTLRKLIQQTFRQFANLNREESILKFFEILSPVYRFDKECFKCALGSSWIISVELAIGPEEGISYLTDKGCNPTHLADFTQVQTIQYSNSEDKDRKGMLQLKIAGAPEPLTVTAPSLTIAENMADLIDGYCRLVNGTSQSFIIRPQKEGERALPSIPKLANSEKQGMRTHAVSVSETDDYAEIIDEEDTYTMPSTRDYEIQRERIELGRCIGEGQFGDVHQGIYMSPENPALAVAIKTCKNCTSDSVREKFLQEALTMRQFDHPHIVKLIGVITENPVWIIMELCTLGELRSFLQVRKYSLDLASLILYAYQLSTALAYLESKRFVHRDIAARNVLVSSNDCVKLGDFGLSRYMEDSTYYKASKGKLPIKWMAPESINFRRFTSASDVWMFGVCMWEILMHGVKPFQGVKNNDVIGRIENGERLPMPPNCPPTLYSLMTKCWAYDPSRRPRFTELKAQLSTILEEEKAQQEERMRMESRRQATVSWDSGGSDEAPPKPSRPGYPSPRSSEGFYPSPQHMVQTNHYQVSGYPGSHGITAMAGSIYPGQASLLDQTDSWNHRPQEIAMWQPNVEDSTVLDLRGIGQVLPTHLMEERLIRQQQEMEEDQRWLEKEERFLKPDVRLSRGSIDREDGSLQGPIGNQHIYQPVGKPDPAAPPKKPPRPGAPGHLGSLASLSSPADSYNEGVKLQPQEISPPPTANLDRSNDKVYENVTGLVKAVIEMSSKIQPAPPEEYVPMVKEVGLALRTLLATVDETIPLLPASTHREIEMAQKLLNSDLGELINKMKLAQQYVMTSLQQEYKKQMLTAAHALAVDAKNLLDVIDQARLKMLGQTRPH
Chain of Fibroblast growth factor 2 (Homo sapiens) (P09038 whole entry, looked up): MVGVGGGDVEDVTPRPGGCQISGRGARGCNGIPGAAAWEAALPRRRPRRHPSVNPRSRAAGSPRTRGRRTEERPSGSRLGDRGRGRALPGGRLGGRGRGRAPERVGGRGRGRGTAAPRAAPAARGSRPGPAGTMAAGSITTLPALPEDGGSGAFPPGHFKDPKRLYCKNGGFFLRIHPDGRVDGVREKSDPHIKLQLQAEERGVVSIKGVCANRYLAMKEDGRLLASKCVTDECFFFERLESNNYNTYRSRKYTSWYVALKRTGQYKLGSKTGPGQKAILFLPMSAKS
Chain of Follistatin (Homo sapiens) (P19883 whole entry, looked up): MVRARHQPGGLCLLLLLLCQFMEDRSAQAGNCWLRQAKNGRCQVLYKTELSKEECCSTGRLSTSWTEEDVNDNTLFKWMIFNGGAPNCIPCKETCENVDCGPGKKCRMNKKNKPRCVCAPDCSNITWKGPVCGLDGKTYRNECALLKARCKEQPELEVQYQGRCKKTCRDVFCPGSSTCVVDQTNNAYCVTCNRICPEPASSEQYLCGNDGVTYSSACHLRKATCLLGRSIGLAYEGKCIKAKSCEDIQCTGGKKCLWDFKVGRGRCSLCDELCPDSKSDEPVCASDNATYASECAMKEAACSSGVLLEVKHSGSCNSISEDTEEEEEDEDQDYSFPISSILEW
Chain of Streptavidin (Streptomyces avidinii) (P22629 whole entry, looked up): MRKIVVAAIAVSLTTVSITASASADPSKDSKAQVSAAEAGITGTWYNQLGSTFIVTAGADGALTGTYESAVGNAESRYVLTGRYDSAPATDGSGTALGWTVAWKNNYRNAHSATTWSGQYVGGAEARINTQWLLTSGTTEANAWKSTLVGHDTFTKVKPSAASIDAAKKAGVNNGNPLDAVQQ

Regarding `[N-]=[N+]=NCc1ccccc1C[C@]1(C(=O)NCC(O)CO)COC(c2ccc(OCCCO)cc2)=N1` (stereo not given in full), the composite z-score in assay [1] was 1.41; in [2], 1.2; in [3] it was 1.98; in assay [4], 0.0694; in assay [5], 0.831; in assay [6], -0.0586. Also, the composite z-score is -0.683 in [8]; 0.964 in assay [9]; 0.956 in [11]; 1.43 in assay [16]; 0.435 in assay [17]; 0.842 in assay [18]. Further, the composite z-score is 2.3 in assay [19] and -1.03 in [20]. Further, the z-score in assay [7] is 1.18; in assay [10] it was -0.0644 (inactive); in [12] it was -1.57 (inactive); in [13] it was 0.305 (inactive); in assay [14] it was 1.12 (inactive); in assay [15], -1.08 (inactive).

On to `C=C(COC)C(=O)CC[C@@H](OC(=O)c1ccccc1-c1ccccc1C(=O)O)c1ccc(CO)o1`, for which the composite z-score in assay [1] is 1.73; in [2], 0.339; in assay [3] it was 0.0109; in [4] it was -0.363; in assay [5], 1.05; in assay [6], 1.81. The composite z-score was 1.56 in [8]; -0.407 in assay [9]; 1.24 in [11]; -0.517 in assay [16]; -0.188 in assay [17]; 1.67 in [18]. Besides, the composite z-score was 0.404 in assay [19] and 1.91 in assay [20]. In addition, the z-score in assay [7] was -0.789; in [10] it was -3.78 (inactive); in [12], -7.58 (inactive); in assay [13], 0.164 (inactive); in [14], 8.29 (active); in assay [15] it was 5.1 (inactive).

For the compound `COCC1C2CC[C@H]3C(OCc4ccc(F)cc4C(F)(F)F)OC[C@]4(C)[C@H]3C2=C(CN4C(=O)OC(C)(C)C)[C@H](C)C1COC` (stereo not given in full), the composite z-score in assay [1] is 0.976; in [2], 1.18; in assay [3], 0.475; in [4], 0.764; in assay [5] it was 0.342; in assay [6], -0.593. For the same compound, the composite z-score in [8] is -0.348; in assay [9], 1.14; in assay [11], 0.33; in assay [16] it was 1.2; in assay [17], 0.385; in assay [18], 0.404. The composite z-score in assay [19] is 1.35; in assay [20], -1.4. The z-score is 1.52 in assay [7]; 0.248 (inactive) in [10]; -1.84 (inactive) in assay [12]; 0.338 (inactive) in [13]; 0.0007 (inactive) in [14]; 0.172 (inactive) in assay [15].

Turning to `O=C1C[C@@](C(=O)O)(c2ccc([N+](=O)[O-])cc2)[C@@H](c2ccc(CO)cc2I)N1CC12CC3CC(CC(C3)C1)C2`, the composite z-score in [1] was 0.829; in assay [2], 1.11; in assay [3], 0.365; in [4], 0.607; in [5] it was 0.348; in [6] it was -0.35. In addition, the composite z-score in assay [8] is 0.665; in [9] it was 1.03; in assay [11], 0.0743; in [16] it was 0.975; in assay [17], -0.12; in assay [18], 0.663. In addition, the composite z-score in [19] was determined as 0.381; in [20], 0.617. Besides, the z-score in [7] is -1.1; in assay [10] it was -0.869 (inactive); in [12] it was -5.39 (inactive); in assay [13], -0.142 (inactive); in assay [14] it was 0.468 (inactive); in [15], 3.72 (inactive).

Regarding `COc1ccc([Si](C)(C)[C@H]2[C@H](CC(=O)N3CCC[C@H]3CO)O[C@@]3(C(=O)N(c4ccccc4)c4ccccc43)[C@@H]2C)cc1`, the composite z-score in assay [1] is 0.318; in assay [2], 0.0005; in assay [3], 0.223; in [4], -0.445; in assay [5], 0.813; in assay [6] it was 0.441. Further, the composite z-score in assay [8] is 0.992; in assay [9] it was 0.0807; in [11], -0.154; in assay [16], -0.124; in assay [17], -0.154; in assay [18], 0.656. Moreover, the results for the composite z-score in assay [19] and in assay [20] were 0.0932 and 1.23, respectively. Besides, the z-score in [7] is 0.16; in [10], 0.72 (inactive); in [12], -3.6 (inactive); in assay [13] it was 0.355 (inactive); in [14] it was -0.636 (inactive); in assay [15] it was -0.38 (inactive).
